Data reported in ChEMBL document CHEMBL4513216, “Probing the Open Global Health Chemical Diversity Library for Multistage-Active Starting Points for Next-Generation Antimalarials” (ACS Infect Dis, 2020).
The whole screen tested about 65,000 compounds, of which about 2,100 (3.2%) showed an effect of 50% or more. The median lay at about -52%. Many of the other results were omitted from the sample, so strong results are more common in it than they were.

System: Plasmodium falciparum
Assay: Screen against P. falciparum Asexual Blood Stage (ABS), at 5uM
Format: functional, Dd2
Settings: tested at 5 uM

Row | SMILES | INHIBITION [%]
1 | CN(CCc1ccccc1)c1cnn(C)c(=O)c1Br | -12.3
2 | COc1ccccc1C1CNCCN1C(C)=O (configuration not stated) | -43.1
3 | NC(=O)c1ccc(C2CCCNC2)nc1 (configuration not stated) | -43.7
4 | O=C(C(CNCc1cccc(O)c1)c1ccccc1)N1CCOCC1 (configuration not stated) | -52.6
5 | O=C(Cc1cccc(Cl)c1)N[C@@H]1CCNC[C@H]1O | -75.4
6 | CCOC(=O)CN(C)Cc1cnc(C)s1 | -142
7 | COc1ccc(S(=O)(=O)N2C[C@H](OC)[C@]3(CCCO3)C2)cc1 | -98.4
8 | COc1ncccc1CNCc1c(C(C)C)nn(C)c1OC | -29.9
9 | CC(C)c1nccn1-c1cccc(C2CCCN(S(=O)(=O)N(C)C)C2)n1 (configuration not stated) | -73.6
10 | N#Cc1cnc(NCCCN2C(=O)COc3ccccc32)c(Cl)c1 | -73.7
11 | CN(C)C(=O)c1cnc2n1CCN(Cc1cccnc1)C2 | -6.2
12 | CS(=O)(=O)N1CCC(c2ccncn2)CC1 | -94.7
13 | Cc1ccc(-c2noc(CN3CCc4cncnc4C3)n2)cc1 | 59.7
14 | Cc1ccccc1-c1noc(CN2CCC(N3CCNC3=O)CC2)n1 | -80.6
15 | Cc1ccc(C(=O)N2Cc3ccccc3OC3(CCOCC3)C2)cn1 | -43.5
16 | Cc1ccccc1OCC1CCCN(C(=O)CN(C)C2CCNCC2)C1 (configuration not stated) | 57.5
17 | CCN1CCCC(O)(c2nc(C)c(CCOc3ccccc3Cl)s2)CC1 (configuration not stated) | 21
18 | CCN(CC)Cc1ccc(C(=O)NC2CCc3cc(Br)ccc32)o1 (configuration not stated) | 47.7
19 | COc1ccc(C(NCc2ccc(C#N)cc2)C2CC2)cc1 (configuration not stated) | 60.9
20 | Cc1cc(NCc2ccc(N3CCNC(=O)C3)cc2)nc(C)n1 | -39.6
21 | CS(=O)(=O)NC[C@]12COC[C@H]1CN(CC1CCC1)C2 | -40
22 | COc1ccc2[nH]nc(CN3CCC(C(C)N4CCCC4)CC3)c2c1 (configuration not stated) | 38.8
23 | CN1CCOC(CNCc2ccc(OCc3ccccn3)cc2)C1 (configuration not stated) | -15.8
24 | Cc1nc(C(=O)NCCS(=O)(=O)N2CCCC2)cs1 | -31.8
25 | c1cnc(-c2noc(C3CN(Cc4ccc5c(c4)CCO5)C3)n2)cn1 | 4.79
26 | Cn1ccnc1CN1CCC2(CC1)COCCN(c1ncccn1)C2 | -9.16

Row | SMILES | INHIBITION [%]
27 | COC1CCN(CCNC(=O)NC(C)c2ccc(F)c(F)c2)CC1 (configuration not stated) | 45.9
28 | CC1=C[C@@H](CN2CCCC2)[C@H](C(C)C)C[C@H]1Cc1nnc(C)o1 | 0.0851
29 | CN(C)[C@@H]1CO[C@H](CNC(=O)Nc2ccccc2)[C@H]1O | -60.7
30 | CC(C)n1c(C2CCCN(CC(N)=O)C2)nc2ccccc21 (configuration not stated) | -23.5
31 | O=C(CCN1CCCC1)N1CC[C@@H](c2ccc3ccccc3c2)[C@H](O)C1 | 65.1
32 | c1ccc2sc(N3CCC4(CCCN4Cc4ncc[nH]4)CC3)nc2c1 | 20.4
33 | O=C(O)C1(Cc2cc(-c3ccc(F)cc3)no2)CCOCC1 | -19.8
34 | Cc1ncc(CN(C)CCO)c2cc(C(=O)c3ccc(Br)cc3)oc12 | 49.9
35 | Cc1ccc(S(=O)(=O)N2CCCCC(N3CCN(C)CC3)C2)cc1F (configuration not stated) | 39.6
36 | CC(Cn1ccnc1)NC(=O)NCCc1cccnc1 (configuration not stated) | 30.9
37 | Cc1cc(C)c(CNC(=O)c2ccc3c(c2)CCC3)c(=O)[nH]1 | -48.6
38 | CN1C(=O)CC[C@@H]2[C@H]1CCN2S(=O)(=O)c1cccs1 | 47.1
39 | Cc1ccc(CN2CC[C@@H]3[C@@H](CO[C@H]3CN(C)C)C2)o1 | -21.4
40 | CCc1noc(C)c1C(=O)N1CCCCC1Cn1cc(C)cn1 (configuration not stated) | -104
41 | Cn1nc(COc2cccnc2)c2c1CCN(CC1CC1)C2 | -64
42 | COCCN1CCC(c2nc3ccc(N4CCCC4)cn3n2)CC1 | -45.6
43 | Cc1cc(C)n(CCCNc2ncnc3c2NC(=O)CN3)n1 | -40.1
44 | Cc1nc2c(c(NCC(O)C(F)(F)F)n1)CCNCC2 (configuration not stated) | -121
45 | CSc1ccc(CNc2n[nH]c(C)n2)cc1 | -43.7
46 | CN(C(=O)C1CCN(Cc2cnc3ccccn23)CC1)c1ccccc1 | 10
47 | CCOc1nnc(CN2CCN(CCOC)CC2)s1 | -108
48 | CC(C)(C)OC(=O)N1CCCc2ccc(NCc3ccon3)cc21 | -31.3
49 | CCn1c(CN2CCN(CCOC)CC2)nc2c(F)cccc21 | 68.6
50 | CN1CCCC[C@@H]2[C@H]1[C@@H](c1ccccc1)CCN2S(=O)(=O)N1CCCC1 | 52
51 | NC(=O)CN1CCC(c2cncc(-c3cccc(Cl)c3)n2)CC1 | 67.6
52 | Cn1ccnc1CN1CCC2(CC1)CN(Cc1cccnc1)C(=O)CO2 | -38.8

Row | SMILES | INHIBITION [%]
53 | Cc1ccsc1CN1C[C@@H]2COC[C@]2(CNC(=O)c2ccco2)C1 | 21.9
54 | Cn1cnnc1C1CCCN(C(=O)NCCCn2cccn2)C1 (configuration not stated) | -205
55 | CN(C)c1nccc(C2CN(c3ccccc3)CCO2)n1 (configuration not stated) | -40.1
56 | O=C(c1ccncc1)N1CCOC2(CCCN(c3nncs3)C2)C1 (configuration not stated) | -74.2
57 | Cn1cnc(S(=O)(=O)N2CCCc3cc(F)cc(F)c32)c1Cl | -84.8
58 | COC(=O)c1ccc(N2CCN(C(=O)c3cccnc3)C(C)C2)cc1 (configuration not stated) | -5.1
59 | CC(=O)N1CCCCC1c1nc(N)ncc1-c1ccccc1 (configuration not stated) | -145
60 | Fc1ccc(CN2CCC3(CC2)CN(c2ccccn2)CCO3)cc1 | 49
61 | Oc1cc(-c2ccsc2)nc(C2CCN(Cc3cccnc3)CC2)n1 | -96.9
62 | CC(C)Oc1cc(N2C[C@H](C3CC3)[C@@H](N)C2)nc(N)n1 | -211
63 | c1ccc2c(c1)N(CC1CCOC1)CC21CCN(c2cnccn2)CC1 (configuration not stated) | 69.9
64 | O=C(O)c1cc(S(=O)(=O)Nc2ccc(F)cc2F)cc2c1OCCO2 | -20.9
65 | CC(=O)N1CCOC2(CCCN(C(=O)CCN3CCCCC3)C2)C1 (configuration not stated) | 56
66 | O=C(c1c[nH]cn1)N1CCC(F)(F)C2(CCN(c3cnccn3)C2)C1 (configuration not stated) | -94.9
67 | CN(Cc1cccnc1)C1CC2(CCN(Cc3cccnc3)CC2)C1 | -8.45
68 | Cc1cc(CN(C)C2CCCN(Cc3noc(C)n3)C2)no1 (configuration not stated) | -90.9
69 | c1ccc(Cc2noc(CN3CCCCC3Cn3cncn3)n2)cc1 (configuration not stated) | -14.9
70 | COc1ccccc1-c1nccnc1C1CCN(C(C)=O)CC1 | -20.5
71 | CNc1nc(C(=O)N2CCN(c3ccc(Cl)c(Cl)c3)CC2)cs1 | -3.09
72 | CN(C)C[C@@H]1CCC[C@@H]2CN(c3nccc(C(F)(F)F)n3)C[C@@H]21 | 64.8
73 | COCCN1CCC(NC(=O)Nc2cccc(F)c2)C1 (configuration not stated) | -54.6
74 | CN1[C@@H](C(=O)NCC2CC2)C[C@H]2CN(Cc3cccc(C#N)c3)C[C@H]21 | 27.2
75 | CN1CCCc2cc(-c3cncn3CCNC3CCS(=O)(=O)C3)ccc21 (configuration not stated) | -79.3
76 | CN1CCN(c2ccc(Cl)cc2NC(=O)c2ccco2)CC1 | 42
77 | CCS(=O)(=O)N1Cc2ccccc2CC1C(=O)OCc1cc(C)no1 (configuration not stated) | -132
78 | Cc1cc(CN(C)c2nc(-c3ccccn3)nc3c2CCNCC3)n[nH]1 | 69.2

Row | SMILES | INHIBITION [%]
79 | CC(Nc1ccc(C#N)cc1F)c1cccc(S(N)(=O)=O)c1 (configuration not stated) | -49.5
80 | O=C(NC1CCN(CC2CCCC2)C1)N1CCC(OCC2CC2)CC1 (configuration not stated) | 64.5
81 | Cc1cc2c(cc1CN1CCCCC1CCn1ccnc1C)OCO2 (configuration not stated) | 67.7
82 | CCc1ccccc1OCC(=O)Nc1ccnc(OCCN(C)C)c1 | 59.7
83 | Cc1ccc(C2CCCN2CC(=O)N(CCC#N)c2ccccc2)cc1 (configuration not stated) | 62.4
84 | CCN(C)CC(=O)N1CCc2nc(NC)nc(C(=O)N3CCCC3)c2C1 | -14.4
85 | Cc1noc(C)c1C(=O)NCC1CCCCN1Cc1ccccc1 (configuration not stated) | -3.72
86 | Cc1cccc(N2CCOCC3(C2)CN(c2ccoc2)C(=O)CO3)n1 (configuration not stated) | 66.9
87 | CC(O)CNc1c(NCc2ccco2)c(=O)c1=O (configuration not stated) | -192
88 | Cc1nc(CN2CCCC(N(C)Cc3c(C)noc3C)C2)no1 (configuration not stated) | 58.6
89 | Cc1c(-c2cc(C(F)(F)F)nc(N3CCC(N)CC3)n2)cnn1C | 22.7
90 | Cc1ccc(C(C)C(=O)N2CCCN(Cc3cscn3)CC2)cc1 (configuration not stated) | 57
91 | CCCn1cc(CN2CCC(c3[nH]ncc3S(C)(=O)=O)C2)cn1 (configuration not stated) | -45.2
92 | COCCN1CCC2(CC1)CC(NCc1cncn1C)c1ccccc12 (configuration not stated) | -18.1
93 | O=C1CCCN1CC1CN(CC2CCOCC2)Cc2nccn2C1 (configuration not stated) | -87
94 | Cc1ccc(CN2CC[C@@H](O)[C@@H]2Cc2cnn(C)c2)o1 | -75.8
95 | CC(C)(C)CN1CCCC12Cc1ccccc1CNC2=O (configuration not stated) | 2.53
96 | Cc1cc(C)n(C2CN(CC(=O)N(C)Cc3cnn(C)c3)C2)n1 | -98.1
97 | CC(C)Nc1nc2c(c(N(C)C)n1)CCN(Cc1nccn1C)CC2 | 54.5
98 | CN1CC[C@]2(CN(CC3CCOC3)C[C@H]2c2ccccc2)C1=O (some centres not stated) | -65.9
99 | CSCC(CCO)NC(=O)c1cccc(F)c1Cl (configuration not stated) | 9.25
100 | NC(=O)CN1CCC(OCc2ccc(Cl)c(Cl)c2)CC1 | 32.6
101 | Brc1cc2c(cc1CN1CCC(N3CCCCC3)CC1)OCCO2 | 61.5
102 | CN1CCC2(CCN(S(=O)(=O)c3ccc(-c4cnco4)s3)CC2)C1 | 68.4
